Bioassay records: PubChem BioAssay, several laboratories
FXIa mix inh: FXIa protease inhibitors in compound pools, primary screen, biochemical, 10-compound mixtures; Coagulation factor XI (Homo sapiens), P03951; purified FXIa, fluorogenic substrate, pooled mixtures; inhibition, % at 5 µM; actives 0.19% (n = 62,000); AID 680, 2007;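 also: each value is inhibition by a whole ten-compound pool holding the compound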
Cdc25B inh: inhibitors of Cdc25B phosphatase catalytic domain, primary screen, biochemical, OMFP fluorescence. recombinant Cdc25B, OMFP fluorescence Ex485/Em525. inhibition, %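 (compounds tested at 10 µM final in the well)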. M-phase inducer phosphatase 2 (Homo sapiens), P30305. AID 368, 2006. actives 0.1% (n = 65,000); in the data active = inhibition above about 50%
PTPN22 act: LYP phosphatase activators, primary screen, biochemical, DiFMUP fluorescence, 2 µM; actives 0.11% (n = 96,000); activation, % at 2 µM; Tyrosine-protein phosphatase non-receptor type 22 (Homo sapiens), Q9Y2R2; recombinant LYP; 0 = plate median, 100 = signal doubled; AID 697, 2007;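 active = activation at 2 µM above a set limit, the mean plus 5 SD, cut at about 37% in these data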
FXIIa mix inh: human factor XIIa inhibitors, primary screen, biochemical, pooled compound mixtures, fluorogenic substrate. Coagulation factor XII (Homo sapiens), P00748. purified FXIIa. inhibition, % at 5 µM. actives 0.2% (n = 62,000). AID 684, 2007
DUSP1 inh: MKP-1 phosphatase inhibitors, primary screen, biochemical, in vitro; actives 0.15% (n = 65,000); inhibition, %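 (compounds tested at a single concentration somewhere between 10 and 100 µM)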; recombinant MKP-1, OMFP hydrolysis fluorescence; AID 374, 2006;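 active = inhibition above about 50%, limit read from the data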
Target sequence (P28562 whole entry, looked up): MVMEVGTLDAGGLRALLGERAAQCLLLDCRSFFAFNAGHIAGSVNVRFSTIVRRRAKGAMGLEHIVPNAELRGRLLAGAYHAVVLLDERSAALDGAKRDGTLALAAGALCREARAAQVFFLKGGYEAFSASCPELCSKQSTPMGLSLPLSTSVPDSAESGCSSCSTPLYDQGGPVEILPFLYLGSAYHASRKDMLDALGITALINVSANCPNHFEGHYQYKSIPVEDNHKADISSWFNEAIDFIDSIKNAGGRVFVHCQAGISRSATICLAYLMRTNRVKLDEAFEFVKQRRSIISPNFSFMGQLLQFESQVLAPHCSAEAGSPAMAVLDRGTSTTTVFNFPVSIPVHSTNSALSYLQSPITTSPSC
PTPN22 inh 2: PTPN22 phosphatase inhibitors, primary screen, biochemical, DiFMUP fluorescence, 2 µM; Tyrosine-protein phosphatase non-receptor type 22 (Homo sapiens), Q9Y2R2; recombinant LYP catalytic domain; inhibition, % at 2 µM; actives 0.21% (n = 96,000); AID 640, 2007;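 active = inhibition at 2 µM at or above a set limit, the screen mean plus 3 SD, cut at about 24% in these data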
PTPN22 act conf: retest of PTPN22 activators, confirmation, biochemical, DiFMUP fluorescence, single concentration; AID 1031, 2008; shares compounds with PTPN22 act; activation, % at 2 µM; Recombinant LYP, activation; zero set by plate's median compound well; 100 tested, under 10 active; call rule not given here
Each line names hits and unclear results; the compound was inactive in the other large screens (follow-up assays come after a bar, where shown). This is a sample that favours compounds with a hit; in the whole collection about 0.63% have one here. Rule as the data show it, unless noted: active = inhibition above about 20% (passing the limit was not always enough); inactive = the rest.

Cc1ccc(NCc2nnc(SCC(=O)NCCc3ccccc3)n2C)cc1	none
CC1CCN(c2ncnc3nc[nH]c23)CC1	PTPN22 act 42.0 (no result: FXIa mix inh, Cdc25B inh, FXIIa mix inh, DUSP1 inh) | PTPN22 act conf inactive
Cc1ccccc1-c1c(C)oc2cc(O)ccc2c1=O	none
COC(=O)c1ccc(NC(=O)C2CCCCC2C(=O)O)cc1 (stereo unspecified)	none (no result: FXIa mix inh, Cdc25B inh, FXIIa mix inh, DUSP1 inh)
CCOC(=O)CSCc1c(C#N)c2ccccc2n1C	PTPN22 act 39.8 | PTPN22 act conf inactive
Cc1nnc(NC(=O)c2ccccc2Br)s1	none
COc1ccc(C2=NN(C(=O)c3cccc([N+](=O)[O-])c3)C(c3cccc([N+](=O)[O-])c3)C2)cc1 (stereo unspecified)	none (no result: FXIa mix inh, Cdc25B inh, FXIIa mix inh, DUSP1 inh)
CCCC1(C(=O)OC)NC(c2cccc(F)c2)C2C(=O)N(CC)C(=O)C21 (stereo unspecified)	none (no result: PTPN22 act, PTPN22 inh 2)
COc1ccc(-n2nnnc2SCC(=O)Nc2cccc(C)n2)cc1OC	none
Cc1noc2nc(-c3cccs3)cc(-c3nnc4n3CCCCC4)c12	none (no result: PTPN22 act, PTPN22 inh 2)
COc1ccc(C(=O)N2CCc3cc(OC)c(OC)cc3C2c2cccc([N+](=O)[O-])c2)cc1OC (stereo unspecified)	PTPN22 act 39.4 (no result: FXIa mix inh, Cdc25B inh, FXIIa mix inh, DUSP1 inh) | PTPN22 act conf inactive
Cc1nnc(NC(=O)c2ccccc2F)s1	PTPN22 act 38.5 | PTPN22 act conf inactive
CCc1ccccc1NC(=O)CSc1nnc(Cn2cnc3ccccc32)o1	none (no result: FXIa mix inh, Cdc25B inh, FXIIa mix inh, DUSP1 inh)
O=C(Nc1cccnc1)c1cccnc1Cl	PTPN22 act 38.2 (no result: FXIa mix inh, Cdc25B inh, FXIIa mix inh, DUSP1 inh) | PTPN22 act conf inactive
COc1cc(C)nc(Oc2ccc(OCCOc3ccc(C)cc3)nn2)n1	none (no result: FXIa mix inh, FXIIa mix inh)
CCCN1CCN(CCCNC(=O)Cn2nc(-c3ccccc3)ccc2=O)CC1	none
Cc1cccc(NC(=O)CSc2nnc(Cn3cnc4ccccc43)o2)c1	PTPN22 act 38.0 (no result: FXIa mix inh, Cdc25B inh, FXIIa mix inh, DUSP1 inh) | PTPN22 act conf inactive
Cc1ccccc1OCC(=O)OC1CCN(C)CC1	none (no result: FXIa mix inh, Cdc25B inh, FXIIa mix inh, DUSP1 inh)
COC(=O)c1ccc(NC(=S)NC2CCCCC2)cc1	PTPN22 act 37.5 (no result: FXIa mix inh, Cdc25B inh, FXIIa mix inh, DUSP1 inh) | PTPN22 act conf inactive
COc1ccc(Nc2c(C)cccc2C)cc1	PTPN22 act 38.6 (no result: FXIa mix inh, Cdc25B inh, FXIIa mix inh, DUSP1 inh) | PTPN22 act conf inactive
NC(=O)c1nc(N2CCOCC2)nc(N2CCOCC2)n1	PTPN22 act 40.6 | PTPN22 act conf inactive
CCN1C(=O)C2C(c3cccc(F)c3)NC(CC)(C(=O)OC)C2C1=O (stereo unspecified)	PTPN22 act 41.5 | PTPN22 act conf inactive
CC(C)(C)NC(=O)Cn1ccc(=N)c2ccccc21	PTPN22 act 44.9 | PTPN22 act conf inactive
Cc1ccc(NC(=O)C2CCCN2C(=O)Oc2ccccc2)cc1 (stereo unspecified)	PTPN22 act 39.3 | PTPN22 act conf inactive
Cc1ccccc1OCC(=O)OC(C)CN1CCN(C)CC1 (stereo unspecified)	PTPN22 act 47.9 | PTPN22 act conf inactive
Cc1ccnc(N2CCC(C(=O)Nc3cccc(C(F)(F)F)c3)CC2)n1	none (no result: PTPN22 act, PTPN22 inh 2)
CCC(=O)N1CCc2cc(Br)cc(S(=O)(=O)NCC3CCCO3)c21 (stereo unspecified)	none (no result: PTPN22 act, PTPN22 inh 2)
CCOC(=O)CN1C(=O)C(C)(C)Oc2ccc(C(=O)Nc3ccccc3)cc21	none
CCCc1nn(C)c2c1C(c1ccncc1)C(C#N)=C(N)O2 (stereo unspecified)	PTPN22 act 56.7 | PTPN22 act conf inactive
CC1CCN(S(=O)(=O)c2ccc(S(=O)(=O)NCC(=O)C(C)(C)C)cc2)CC1	none
CCC(=O)N1CCc2cc(Br)cc(S(=O)(=O)CCC(=O)NCC3CCCO3)c21 (stereo unspecified)	PTPN22 act 48.6 | PTPN22 act conf inactive
COc1ccc(NCCNc2ccc(OC)cc2)cc1	none
CC1=C(c2ccc(Cl)cc2)[N+](=O)C(C)(C)N1[O-]	none (no result: PTPN22 act, PTPN22 inh 2)
O=C(c1cc(-c2ccccn2)nc2c(Cl)cccc12)N1CCN(C(=O)C2CCCO2)CC1 (stereo unspecified)	PTPN22 act 44.6 | PTPN22 act conf inactive
